Assay results as given in PubChem BioAssay AID1347417 (National Center for Advancing Translational Sciences (NCATS), 2020).
The campaign covered roughly 120,000 compounds. About 5,300 (4.4%) were called active. About 22% were inconclusive and are not listed. This is one part of a sample in which actives are shown more often than they occur. Calls follow the shape of the dose curve; as a rule, active = well fitted inhibition curve with a large enough effect; inconclusive = small, poorly fitted or top-dose-only effect; inactive = no such curve, though single readings can be large or run the other way.

Test: qHTS Primary assay for Inhibitors of Plasmodium falciparum Dd2 growth in vitro; also: nearly all actives have a fitted effect of over 65% in size;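 as to activity, negative = inhibition: plate controls were DMSO vehicle for no effect and reference drug for full effect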
Conditions: P. falciparum Dd2 growth, SYBR Green, 72 h; series mostly up to 28.9 µM; activity, negative = inhibition: at the top concentration
Outline: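 Readout: SYBR Green fluorescence, 485 nm excitation, 535 nm emission, after ~16 h lysis at 37C. Before that, Dd2-infected red cells (2.5% hematocrit) grew 72 h with compound, 29 uM top final concentration.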
Potency is read from the fitted curve at half-maximal effect.

Structure (SMILES)	activity, negative = inhibition	Potency	outcome
Cc1ccc(CN2CCCN(Cc3ccncc3)C(c3ccccc3)CC(=O)NCC2)s1 (stereo unspecified)		1 µM (active)	
COC(=O)c1cc2occc2n1Cc1nc(-c2ccccc2C)oc1C	10.3% (inactive)		
CCN1C(=O)CCN(C(=O)N(C)C)CC12CCOCC2	30.6% (inactive)		
COCCC(=O)NCCC1CCN(C(=O)Nc2ccccc2F)CC1	1.23% (inactive)		
CCN1CCCC1CNC(=O)CCC1CCN(Cc2ccc(Cl)o2)CC1 (stereo unspecified)	-22.2% (inactive)		
CCOC(=O)N1CCc2c(sc3c2C(=O)NC(c2ccccc2F)N3)C1 (stereo unspecified)	-16.9% (inactive)		
Cc1ccc(S(=O)(=O)NC2(C(F)(F)F)NC(=O)N(CCc3ccccc3)C2=O)cc1 (stereo unspecified)	12% (inactive)		
CCC(O)c1cc2n(n1)CCN(C(=O)c1cnc(C)nc1-c1ccccc1)C2 (stereo unspecified)	6.35% (inactive)		
O=C(Cc1cccs1)N1CCCCCC1c1nc(C2CC2)no1 (stereo unspecified)		inactive	
CN(CCc1noc(C2CN(C(=O)c3cc(F)ccc3F)C2)n1)C(=O)C1CC1	3.18% (inactive)		
COc1ccc(O[C@H]2COCCN(Cc3nccn3C)C2)cc1			inactive [at 44.1 µM]
O=C(NCCCN1CCOCC1)C1CCN(C(=O)N2CC3CC(C2)[C@H]2CCCC(=O)N2C3)CC1 (stereo partly specified)	-15.4% (inactive)		
NC(=O)c1ccc(NC(=O)C2CC(=O)N(c3n[nH]c4cccc(F)c34)C2)cc1 (stereo unspecified)			inactive
CCc1ccc(CNC(=O)C2CCN(c3nnc(C)c4c(C)n(-c5ccc(C)cc5)nc34)CC2)cc1		10 µM (active)	
COc1ccc(NC(=O)c2ccc3nc(C(C)C)oc3c2)cc1OC	14.6% (inactive)		
COc1ccccc1CNC(=O)c1ccc(-n2c(C)cc3c2CCCC3)cc1		11.2 µM (active)	
O=C(Cc1ccc(OC(F)(F)F)cc1)N1CC2CC(C1)[C@H]1CCCC(=O)N1C2 (stereo partly specified)	-23.3% (inactive)		
CCN1c2cc(C(=O)NC3CCN(Cc4ccccc4)CC3)ccc2C(=O)N2CCCCC21 (stereo unspecified)		7.94 µM (active)	
NC(=O)[C@H](CCC(=O)O)NC(=O)[C@@]1(O)C[C@@H](O)[C@H](O)[C@@H](NS(=O)(=O)c2cccc(C(F)(F)F)c2)C1	5.33% (inactive)		
O=C(COc1ccc(F)cc1)N1CCC2(CC1)NCCc1c2[nH]c2ccccc12		10 µM (active)	
O=C(C1CCCO1)N1CCC2(CC1)NCCc1c2[nH]c2ccccc12 (stereo unspecified)	-8.14% (inactive)		
Cc1ccc(C(=O)Nc2ccc(C(O)[C@H]3COCC(=O)N3Cc3ccccc3F)cc2)cc1 (stereo partly specified)			inactive
Cc1ccc(-c2cn3c(n2)sc2cc(C(=O)NCc4cccs4)ccc23)c(C)c1		11.2 µM (active)	
CCOc1ccc(NC(=O)N2c3ccccc3CC2c2noc(C3CCOCC3)n2)cc1 (stereo unspecified)	-12.3% (inactive)		

Structure (SMILES)	activity, negative = inhibition	Potency	outcome
Cc1ccccc1OCCSc1nc2ccc(NC(=O)c3ccco3)cc2s1		2.24 µM (active)	
Cc1ccc(NC(=O)Cn2cccc2-c2nc(-c3ccc4c(c3)OCO4)no2)cc1Cl	6.15% (inactive)		
Cc1nn2c(c1-c1ccccc1Oc1ccccc1)N(C(=O)C(C)C)CCC2		10 µM (active)	
CNC(=O)[C@@H]1CN(Cc2cccc(OC)c2)C[C@H]1CO	-8.46% (inactive)		
CC1CCN(C(=O)C[C@@H]2c3nc(NC(=O)c4ccnc(Cl)c4)sc3C[C@@H]3[C@](C)(CO)[C@H](O)CC[C@]32C)CC1		6.31 µM (active)	
CCc1ccc(C(=O)N2CCC(c3n[nH]c(=O)n3Cc3ccc(OC)cc3)CC2)cc1	-0.555% (inactive)		
CCOc1ccccc1C(=O)Nc1ccc2c(c1)N(C)C(=O)c1ccccc1S2	-8.57% (inactive)		
COc1ccccc1OCCNC(=O)CCc1cc2cc(C)ccc2[nH]c1=O	-7.04% (inactive)		
COC[C@H]1CCCN1Cc1nc(C2(O)CCN(CC3CCCCC3)CC2)cs1		10 µM (active)	
COc1ccc(Cn2cc(C(=O)c3ccc(C)cc3)c(=O)c3cc(OC)c(OC)cc32)cc1		12.6 µM (active)	
Cc1cc(C(=O)NCC2Cn3cccc3C(=O)N2C)nn1C (stereo unspecified)	-22.3% (inactive)		
COc1cccc(NC(=O)N(Cc2cn(C)c3ccccc23)C2CCCCCC2)c1		6.31 µM (active)	
COCCN1CCC(N2CCN(C(=O)c3cc(F)cc(F)c3)CC2)C1=O (stereo unspecified)	5.06% (inactive)		
CCN1CCN(c2ncc3c(n2)CC(c2ccccc2O)CC3=O)CC1 (stereo unspecified)		8.91 µM (active)	
CCOC(=O)C1CCN(C(=O)C2(c3ccc(NS(C)(=O)=O)cc3)CCCCC2)CC1			inactive
CC[C@H]1CN(C(=O)Nc2ccccc2)CC[C@H]1CC(=O)Nc1ccccc1			inactive [at 44.1 µM]
CCc1cc(N2CCN(CC3(O)CCCNC3)CC2)ncn1 (stereo unspecified)	-2.03% (inactive)		
CCn1ncnc1C(C)NC1CCC2(CCNCC2)CC1 (stereo unspecified)	29.3% (inactive)		
O=C(NCC1(COc2ccc(C(F)(F)F)cn2)C[C@@H](O)[C@@H](O)C1)c1ccc(F)cc1 (stereo partly specified)	-12.3% (inactive)		
O=C(c1cnc2c(c1)N(Cc1ccccc1)CCC2)N1CC[S+](=O)([O-])CC1	-8.42% [at 44.1 µM] (inactive)		
O=C(CCc1conc1-c1ccccc1F)NCc1cccc(C(F)(F)F)c1	-8.13% (inactive)		
CCCCNC(=O)C1CCCN(c2nnc(C)c3c(C)n(-c4ccc(Cl)cc4)nc23)C1 (stereo unspecified)	-16% (inactive)		
CN(C)c1ccc(C(CNS(=O)(=O)c2cc(F)ccc2F)N2CCOCC2)cc1 (stereo unspecified)	-17.8% (inactive)		
CCOC(=O)c1c(C)[nH]c(C)c1S(=O)(=O)N(C)CC(=O)N1CCN(c2ccccc2)CC1			inactive

Structure (SMILES)	activity, negative = inhibition	Potency	outcome
CC(C)c1nc(-c2ccc(OC3CCN(C(=O)CCc4nc5ccccc5[nH]4)C3)cc2)no1 (stereo unspecified)		1.26 µM (active)	
CC(C)Oc1cccc(-c2n[nH]c3c2CC(=O)N(Cc2ccccc2)C3)c1			inactive [at 44.1 µM]
COc1ccc(-c2ccnc3nc(CC(C)C)nn23)c(F)c1	-29.2% (inactive)		
CCOc1ccc(-c2n[nH]c3c2C(c2ccccc2OC)N(c2ccc(Br)cc2)C3=O)cc1 (stereo unspecified)		10 µM (active)	
COc1ccc(C(=O)N2c3ccccc3CC2c2nc(C(C)C)no2)c(OC)c1 (stereo unspecified)	4.25% [at 5.79 µM] (inactive)		
Cc1cc(CN(C)C(=O)c2cc(COc3ccc(F)cc3F)on2)on1			inactive
CC1(C)[C@H](Cc2cc(-c3ccccc3)on2)C[C@@H]1NCC1CC1		12.6 µM (active)	
Cc1cccc(OCCSc2nc3ccc(NC(=O)COc4ccccc4C)cc3s2)c1	-19.9% (inactive)		
CCNC(=O)N1C[C@@H]2OCC(=O)N(CCOC)[C@@H]2C1	1.69% [at 44.1 µM] (inactive)		
COc1cccc(CNC(=O)Cn2c(C)cc3nc4n(c(=O)c32)CCCC4)c1	199% (inactive)		
NC(=O)CCNC(=O)C1=C[C@@H](NC(=O)CC2(CC(=O)O)CCCC2)[C@@H](O)[C@H](O)C1	1.07% [at 44.1 µM] (inactive)		
O=C1CCN(Cc2ccc3c(c2)CCO3)CCOCCN1			inactive
COc1ncccc1Nc1ncc(-c2ccccc2)c2c1OCC2	-0.012% [at 44.1 µM] (inactive)		
O=C1CCN(C(=O)C2CCN(C(=O)NC3CCCCC3)CC2)CCCCCCN1	-11.1% (inactive)		
COc1ccccc1CNC(=O)c1cc2c(s1)CCN(C(=O)c1ccccc1)C2			inactive
CC(C)(C)c1nc(C(=O)N2CCOCC2)n2ccccc12	-15.6% [at 44.1 µM] (inactive)		
CC(C)c1noc(-c2cn(C3CCN(C(=O)c4cccc(C#N)c4)CC3)nn2)n1	-18.1% (inactive)		
N[C@H]1CCN2C(=O)c3cc(-c4ccc(F)cc4F)ccc3NC(=O)[C@H]12			inactive [at 44.1 µM]
Cc1n[nH]c(C)c1CCC(=O)N[C@@H]1CN(S(C)(=O)=O)C[C@H]1CN(C)C	52.8% (inactive)		
NCC(=O)N1Cc2ccccc2CC2(CCCCN2CC2CCOCC2)C1 (stereo unspecified)			inactive
COc1ccc(-c2nc(S(=O)(=O)c3ccccc3)c(N3CCCCC3)o2)cc1	10% (inactive)		
O=C(NC1CCCC1)N1CCC(Oc2ccc(-c3noc(C4CC4)n3)cc2)C1 (stereo unspecified)	5.78% [at 5.79 µM] (inactive)		
Cc1cccc(C)c1CN1CCC2(CC1)Cc1ccccc1CNC2=O	-3.2% (inactive)		
CN(C)C[C@@H]1CN(C)C[C@H]1NC(=O)c1cc2ccccc2[nH]1	3.28% (inactive)		

Structure (SMILES)	activity, negative = inhibition	Potency	outcome
CC(=O)N1CCN(Cc2cc(F)ccc2Cl)CC(O)C1 (stereo unspecified)	19.5% (inactive)		
COCCN1CC[C@H]2CN(C(=O)Cc3ccc(OC)cc3)CC[C@H]2CC1=O			inactive
CCn1cc(C(=O)N2CCN(c3cc(Cl)ccc3C)CC2)c(=O)c2cc(S(=O)(=O)N3CCCC3)ccc21	1.19% (inactive)		
CCOc1ccc(NC(=O)Cn2cc(C(=O)c3ccc(C)cc3)c(=O)c3cc4c(cc32)OCCO4)cc1	13% (inactive)		
Cc1nc(N2CCC(NC(=O)c3cnccn3)CC2)cc(C(F)(F)F)n1			inactive
CCc1nc2ccc(C(=O)N3CCN(c4cccc(Cl)c4)CC3)cc2nc1CC	-17.5% (inactive)		
CN(C)c1ccc(NC(=O)CSc2nc(-c3ccco3)cc(C(F)(F)F)n2)cc1			inactive
Cc1ccc(CN2CCC(CNC(=O)c3cnn(-c4ccccc4Cl)c3C3CCN(C(=O)OC(C)(C)C)CC3)CC2)cc1		2.82 µM (active)	
Cc1noc(C)c1-c1cc(-c2ccccc2Oc2ccccc2)cn2cncc12		5.62 µM (active)	
COc1ccc(-c2nc(Cn3c(=O)cc(C)c4c(C)nn(-c5ccccc5)c43)c(C)o2)cc1OC	14.2% (inactive)		
O=C(O)CCC(=O)N1Cc2[nH]cnc2C[C@H]1c1nc(-c2ccc3ccccc3c2)no1	-13.2% [at 44.1 µM] (inactive)		
CCc1nc(-c2ccc(OC3CCN(C(=O)Cc4c[nH]c5ccccc45)C3)cc2)no1 (stereo unspecified)	2.05% [at 5.79 µM] (inactive)		
COc1ccc(NC(=O)Cn2c(=O)n(Cc3ccc(C(=O)NCc4ccccc4Cl)cc3)c(=O)c3ccccc32)cc1		10 µM (active)	
CC1=C[C@@H](CNC(=O)CCC(=O)O)[C@H](C(C)C)C[C@H]1Cc1nc2ccccc2n1C			inactive [at 44.1 µM]
Cc1cccc(CC(=O)N2CCC(c3noc(COCC4CC4)n3)CC2)c1	-11.1% (inactive)		
COc1ccc(C(=O)N2CCCCCCNC(=O)CC2)cn1	-6.17% (inactive)		
COc1ccccc1-n1cc(C(=O)N2CCc3c(Cl)cccc3C2)cn1	-17.5% (inactive)		
COc1ccc(-c2nc(C(C)C)nc3c2CN(C(=O)c2ccccc2F)CC3)cc1	-24.9% (inactive)		
COc1ccc(-c2nn3c(-c4ccc(OC)cc4)nnc3c3ccccc23)cc1	31.5% (inactive)		
CCc1cccc(NC(=O)CN2C(=O)NC(c3ccc(Cl)cc3)C3=C2COC3=O)c1 (stereo unspecified)	-19.7% (inactive)		
Cc1ccc(NC(=O)C(=O)NCC(c2cccnc2)N2CCOCC2)cc1 (stereo unspecified)	6.96% (inactive)		
CN(C)c1cccc(C(=O)Nc2nc3ccc(S(=O)(=O)NC(C)(C)C)cc3s2)c1		11.2 µM (active)	
COC1C(=O)N(C2CCN(Cc3ccc(O)cc3)CC2)C12CCOCC2 (stereo unspecified)	-25.7% (inactive)		
CCn1ncc(C(=O)N2CC[C@@H]3CN(S(C)(=O)=O)[C@@H]3C2)c1C	16.8% (inactive)		
